Results published in PubChem BioAssay AID485273 (Sanford-Burnham Center for Chemical Genomics, 2010).
Hit rate of the full screen: of about 330,000 compounds, about 1,500 (0.45%) were called active. Rule as the data show it: active = inhibition above about 45% (passing the limit was not always enough); inconclusive = no clear call, values can overlap the other calls. Shown is part of a subset that was picked to be rich in actives.

Each molecule was assayed against Ubiquitin-conjugating enzyme E2 N (Homo sapiens) (UniProt P61088) (assay: blockers of UBC13 ubiquitin chain synthesis – biochemical, TR-FRET, uHTS, primary screen (AID 485273)). Details: UBC13 polyubiquitin chain formation, at 20 µM, active compounds read high.
Chain of Ubiquitin-conjugating enzyme E2 N (Homo sapiens) (P61088 whole entry, looked up): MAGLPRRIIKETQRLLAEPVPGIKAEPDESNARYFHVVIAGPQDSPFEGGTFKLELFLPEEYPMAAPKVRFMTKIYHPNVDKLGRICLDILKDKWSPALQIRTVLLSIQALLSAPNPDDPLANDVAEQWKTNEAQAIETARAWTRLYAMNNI
In the case of `CNCC(O)c1cc(F)c(OCc2ccccc2)c(OCc2ccccc2)c1F` (stereo not given), the inhibition was 69.2% (active).
`CCOC(=O)c1c(C)c(C(=O)N2CCC3(CC2)OCCO3)c(C)n1CC` was tested, and the inhibition was -14.5% (inactive).
With `CCCC[N+]1(C)C2CC(OC(=O)C(CO)c3ccccc3)CC1C1OC12` (stereo not given) the inhibition was 1.6% (inactive).
For `O=C1NC(=O)C(CCc2ccccn2)(Cc2cccc(Cl)c2Cl)C(=O)N1c1ccc(Br)cc1` (stereo not given), the inhibition was 0.9% (inactive).
For `CCN(N=Nc1nonc1OC)c1nonc1OC`, the inhibition was -6.3% (inactive).
